Only a selection was taken, and hits are over-represented in it overall.
Pf Dd2 inh – Plasmodium falciparum Dd2 growth inhibition; P. falciparum Dd2 growth, SYBR Green, 72 h; Potency, µM (top dose mostly 28.9 µM), hits mostly inhibitors; hit rate 4.3% among 120,000; AID 1347417; active means well fitted inhibition curve with a large enough effect; further: nearly all actives have a fitted effect of over 65% in size
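Readout: SYBR Green fluorescence, 485 nm excitation, 535 nm emission, after ~16 h lysis at 37C. Before that, Dd2-infected red cells (2.5% hematocrit) grew 72 h with compound, 29 uM top final concentration.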
A number is an active result; - = inactive.

SMILES	Pf Dd2 inh
Cc1cccc(CN2CCCC3(CCN(C(=O)c4ccc(=O)[nH]c4)C3)C2=O)c1 (centres undefined)	-
Cc1cc(C)nc(SCc2ccc(C(=O)N3CC[C@@](C)(O)[C@@H](O)C3)o2)n1	-
COc1ccc(-c2nnc(SCC(=O)NC3CCCCC3)nc2-c2ccc(OC)cc2)cc1	-
COc1ccc(C(=O)N[C@@H]2CCC[C@@H]2C(=O)Nc2cc(F)ccc2C)cn1	-
CCCN1CCNc2cc(Nc3ccccc3)ncc2C1	8.9µM
Cc1ccc(C2NC(=O)N(CC(=O)NCCCc3ccccc3)C3=C2C(=O)OC3)cc1 (centres undefined)	-
Cn1c(CO[C@H]2CN(C(=O)c3cccnc3)C[C@H]2F)nc2ccccc21	-
Cc1nn(-c2ccc(C(F)(F)F)cc2)c(C)c1[C@@H]1C=C[C@@H](NC(=O)CSCC(=O)O)C1	-
COc1cccc(CN2CCC(Oc3ccc(C(=O)NC4CCCC4)cc3Cl)CC2)c1	11µM
CN(C)c1ccc(CN[C@H]2CC(C)(C)[C@@H]3C[C@@](C)(O)CC[C@]23CCC(=O)NCCc2c[nH]c3ccccc23)cc1	-
CCOc1cccc(CNC(=O)C2CCCCC(=O)N2Cc2cccc(OC)c2)c1 (centres undefined)	-
Cc1ccc(NC(=O)C(=O)NCC2(c3ccccc3)CCCC2)cc1C	-
COc1ccc(CCc2nc3nccc(-c4cc(OC)c(OC)c(OC)c4)n3n2)cc1	-
CC(=O)NC[C@H]1OC[C@@H](NCc2cccs2)[C@@H]1O	-
COc1cccc(CCN2CC[C@H]3CN(C(=O)Nc4ccc(F)cc4)CC[C@H]3CC2=O)c1OC	-
CCN1C(=O)C2(CCN(C(=O)c3c(C)noc3C)CC2)c2ccccc21	3.5µM
COC(=O)CC1Oc2ccccc2-n2cc(-c3ccc(Cl)cc3)nc21 (centres undefined)	3.5µM
CC(=O)NCCNC(=O)[C@H]1CN2CCC1C[C@@H]2Cn1cc(CN(C)Cc2ccccc2)nn1 (some centres undefined)	-
Cc1cccc(Cn2c(=O)n(Cc3ccccc3)c(=O)c3sc4ccccc4c32)c1	8.9µM
COc1ccc(-n2cc(-c3ccccc3)c3c(SC(C)C(C)=O)ncnc32)cc1 (centres undefined)	-
CCc1cc(=O)n(CC(=O)Nc2ccccc2)c(-c2ccccc2)n1	-
O=C1CCC(CCC(=O)N2CCCC2c2ccc(F)cc2)(Cc2cccc3ccccc23)N1 (centres undefined)	-
Cc1nc(-c2ccco2)cc([C@H]2CN3CC[C@H]2C[C@@H]3CNS(C)(=O)=O)n1	-
c1cncc(Nc2cc3c(cn2)CN(CC2CCOCC2)CCN3)c1	-
O=C(c1cccc(Cl)c1)N1CCC(N2CC3CCCN3C2=O)CC1 (centres undefined)	-
SMILES	Pf Dd2 inh
Cc1ccc(C(=O)N2CCCCCCNC(=O)[C@@H]3C[C@@H](c4nc(Cc5ccccc5)no4)C[C@@H]32)cn1	-
CC(C)NC(=O)NCc1nnc2n1C(C(=O)N1CCCC1)CC2 (centres undefined)	-
O=C(CCC1CCN(S(=O)(=O)c2ccccc2)CC1)NCc1ccco1	-
COc1cccc(CN2C(=O)CCCCC2C(=O)NC2CCCCCC2)c1 (centres undefined)	8.9µM
Cc1ncoc1C(=O)N1CCOC(Cc2cccc(C(F)(F)F)c2)C1 (centres undefined)	-
COC(=O)CNC(=O)c1cc(Br)cn2ccnc12	-
O=C(NCC1(c2ccccc2F)CCCC1)C1CCN(C(=O)C2CC2)CC1	-
Cc1ccc(C(=O)NC2CCN(c3cc(-c4ccc(F)cc4)[nH]n3)CC2)cc1C	-
O=C(CS(=O)(=O)c1nc(-c2ccc(Cl)cc2)cn1-c1ccccc1)Nc1ccc(F)cc1F	-
O=C(NC[C@H]1O[C@@H](CC(=O)N2CCN(c3ccc(F)cc3)CC2)[C@H](O)[C@@H]1O)c1cccc(F)c1	-
Cc1nc(-c2ccco2)cc([C@H]2CN3CC[C@H]2C[C@@H]3CNCC2CCCCC2)n1	3.2µM
O=C(c1cccnc1)N1CCCC2(C1)C(=NC1CCCC1)NC(=O)N2c1cc(F)cc(F)c1 (centres undefined)	-
CCNC(=O)N1CCCCCNC(=O)[C@@H]2CCCC[C@@H]21	-
Cc1ccc(C)c(N2CCN(C(=O)c3cnn(-c4ccccc4Cl)c3C3CCN(C(=O)OC(C)(C)C)CC3)CC2)c1	3.55µM
COc1ccc2nc(N(Cc3cccnc3)C(=O)C3CCCCC3)sc2c1	2.5µM
CCNc1nc2c(c(=O)[nH]c(=O)n2C)n1CC(O)COc1ccc(Cl)cc1Cl (centres undefined)	-
CCOc1ccc2nc(N(Cc3cccnc3)C(C)=O)sc2c1	-
COc1ccc2nc(N(Cc3cccnc3)C(C)=O)sc2c1	-
CCC(CC)c1cc([C@H]2CN3CC[C@H]2C[C@@H]3CO)nc(-c2ccncc2)n1	7.1µM
Fc1cccc(CN2CCNc3cc(Nc4ccccc4)ncc3C2)c1	-
Cc1ccc(C)c(N2CCN(CCCNC(=O)c3cnn(-c4ccccc4Cl)c3C3CCN(C(=O)OC(C)(C)C)CC3)CC2)c1	2.24µM
COc1ccc(C(=O)NC2CCN(c3cc(-c4ccc(Cl)cc4)[nH]n3)C2)c(OC)c1 (centres undefined)	5.01µM
Cc1cccc(N(C)C(=O)Cn2nc3n(c2=O)CCCC3)c1	-
COc1ccc(C(=O)NC2CCN(c3cc(-c4ccc(Cl)cc4)[nH]n3)C2)cc1 (centres undefined)	8.91µM
COCC(=O)N1CCC2(C1)C(=O)N(CCc1ccccc1)c1ccccc12 (centres undefined)	-
SMILES	Pf Dd2 inh
CC(C)NC(=O)c1ccccc1OCC1CCCN(C(=O)C2CCOCC2)C1 (centres undefined)	-
Cn1cccc1C(=O)N1CCC(n2cnnc2-c2ccccc2)C1 (centres undefined)	-
O=C(CCC1CCN(S(=O)(=O)c2ccc(F)cc2)CC1)N1CCc2ccccc2C1	-
Cc1nc2c(C(=O)NC(C)c3ccccc3)cnn2c(C)c1Cc1ccccc1 (centres undefined)	8.9µM
O=C(CCC(=O)N1CC2CCCN2c2ccccc21)NCc1cccc(Cl)c1 (centres undefined)	-
CC(C)NC(=O)c1cc(-c2ccc(S(C)(=O)=O)cc2)c2cnn(C)c2n1	3.2µM
COc1cccc(CN2CCCC(NC(=O)Nc3ccccc3OC)C2)c1 (centres undefined)	-
COc1ccc(-c2cc(N3CCCC(NC(=O)c4cc(Cl)ccc4OC)C3)n[nH]2)cc1 (centres undefined)	-
COc1ccccc1Cn1c(C(C)NC(=O)OCc2ccccc2)nc2cccnc21 (centres undefined)	-
O=C(CN1CC2CC(C1)[C@H]1CCCC(=O)N1C2)NCc1cccc(Cl)c1 (some centres undefined)	-
COc1cc2c(cc1OCc1ccccc1)N(C(=O)c1ccc3[nH]ccc3c1)CC21CCN(C)CC1	-
COc1ccc(Cl)cc1NC(=O)Nc1c[nH]c(=O)[nH]c1=O	-
Cc1nc2ccc(C(=O)N3CCC(Cn4cc(CO)nn4)CC3)cc2nc1C	-
CCOc1cc(C2C(C(=O)OC)=C(C)NC3=C2C(=O)c2ccccc23)c(Br)cc1O (centres undefined)	-
Cc1cn2nc(C(=O)NCCCc3ccccc3)cc2c(N2CCCC2)n1	-
CN(C)C(=O)C1=NOC2CN(C(=O)Nc3cccnc3)CC12 (centres undefined)	-
CC(Cn1cncn1)NC(=O)c1ccc(CCC(C)(C)O)cc1 (centres undefined)	-
COc1ccc(CCNC(=O)CN2C(=O)NC(c3ccccc3Cl)C3=C2COC3=O)cc1OC (centres undefined)	-
O=C1NC(=NC2CCCCC2)C2(CCN(Cc3ccc(F)cc3)C2)N1c1cc(F)cc(F)c1 (centres undefined)	1.8µM
COc1ccc(CCNc2ncnc3c2CN(c2ccc(OC)cc2)C(=O)CN3C)cc1	-
